# According to PubChem BioAssay (NCI):
# Compounds without any hit were thinned out: in the full panel of roughly 83,000, 20% have a hit.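 96-well plates, one dose, 48 hours. Percent growth reported; active if below 10.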 Calls of active or inactive are those of the source.
# Tested on: NCI-H226 lung
# Experiment: NCI-60 one-dose screen, 48 h (100 = growth as untreated, 0 = no growth, -100 = all killed)
# Conditions: 10 µM unless noted
row,Structure (SMILES),growth
1,COc1ccc(C2C(C#N)=C(/N=C/c3ccc(Cl)cc3)Oc3c2sc2c(C)cccc32)cc1 (stereo not given),45.4% (inactive)
2,CN1CC[C@@H]2[C@@]3(C)CC[C@H](O)C(C)(C)[C@@H]3CC[C@@]2(C)[C@]2(C)CC[C@@]3(CO)CCC(C)(C)C[C@@H]3C12 (stereo not given in full),94.4% (inactive)
3,Clc1ccc2c(N/N=C/c3c[nH]c4ccccc34)ccnc2c1,-52.1% (active)
4,O=c1c2cc(-c3ccc(F)cc3F)ccc2n(Nc2ccccc2)c(=O)n1-c1cccc(C(F)(F)F)c1,14.7% (inactive)
5,NC1[C@H]2CN(c3cnc(C(=O)Nc4cc(F)cc5cccnc45)cn3)C[C@@H]12 (stereo not given in full),85.1% (inactive)
6,CCOC(=O)c1cccc(NC2=C(Cl)C(=O)c3nc(C)ccc3C2=O)c1,89.5% (inactive)
7,O=C(CSc1nnc(-c2cccs2)n1-c1ccccc1)Nc1ccccc1,64.4% (inactive)
8,CCc1cc2c(cc1Cl)nc1c(=O)[nH]c(=O)nc-1n2CCOCC(C)C,39.4% (inactive)
9,Cc1csc(/N=C(N)/N=C(\N)c2cccc(C#N)c2)n1,86.5% (inactive)
10,Clc1ccc(CSc2nnc(-c3ccc(Cl)cc3)n2-c2ccccc2)cc1,46.1% (inactive)
11,C#Cc1nc(C(=O)NCCCCCCC(=O)NO)cs1,39.1% (inactive)
12,CCCNNC(=O)c1ccc(-c2ccc(NC(=O)CCCCCCC(=O)N[C@H](C(=O)N3C[C@H](O)C[C@H]3C(=O)N[C@@H](C)c3ccc(-c4scnc4C)cc3)C(C)(C)C)cc2)cc1,46.5% (inactive)
13,CN1CCN(c2ccc(Nc3nc(NCCNC(=O)c4ccccc4)c4sccc4n3)cc2)CC1,108% (inactive)
14,COc1cc2c3c(cc4c5c(ccc4c3c1OC)OCO5)N(CCN(C)C)C2=O,-58.8% (active)
15,N#Cc1c(-c2cccs2)cc(-c2cnccn2)nc1SCC(=O)N/N=C/c1ccc(Cl)cc1,98.1% (inactive)
16,COC(=O)c1cccc(NC2=CC(=O)C(C)=C(C)C2=O)c1,95% (inactive)
17,C#Cc1nc(/C=C/CCCCCCC(=O)NO)cs1,87.6% (inactive)
18,CC(=O)Nc1nc(C)c(-c2csc(Nc3ccccc3)n2)s1,19.4% (inactive)
19,CC1=C(C)C(=O)C(Nc2ccc3c(c2)OCO3)=C(Br)C1=O,93% (inactive)
20,N#Cc1cccc(-c2cc(-c3ccc4c(c3)OCCO4)[nH]n2)c1,72.2% (inactive)

row,Structure (SMILES),growth
1,COc1ccc2c(c1)c(-c1nc(N)nnc1-c1c[nH]c3ccccc13)cn2C,37.6% (inactive)
2,CC1(C)CC[C@]23CC[C@]4(C)[C@H](CC[C@@H]5[C@@]6(C)CC[C@H](N)C(C)(C)[C@@H]6CC[C@]54C)[C@H]2[C@H]1OC3,96.6% (inactive)
3,Fc1cccc(Cl)c1/C=N/Nc1nc(N/N=C/c2c(F)cccc2Cl)nc(N2CCCCC2)n1,53.9% (inactive)
4,Cc1ccccc1N1CCN(C2=C(Cl)C(=O)c3ncccc3C2=O)CC1,94.2% (inactive)
5,CC(=O)OC[C@@]12Oc3c(cccc3-c3ccc(O)c4c3O[C@]3(COC(C)=O)C(=C4O)C(=O)C[C@H](C)[C@@H]3OC(C)=O)C(O)=C1C(=O)C[C@H](C)[C@@H]2OC(C)=O,25.9% (inactive)
6,COc1ccc(CC(C)=C(c2ccc(OCCN3CCCC3)cc2)c2ccc(OCCN3CCCC3)cc2)cc1,-69.2% (active)
7,CNC(=O)c1cc(N2CCc3cc(NC(=O)Nc4ccc(N5CCOCC5)c(C(F)(F)F)c4)ccc32)ccn1,35.2% (inactive)
8,CN(C)CC(=O)Nc1nc(-c2cccc(NS(=O)(=O)c3cccc4c(N(C)C)cccc34)c2)cs1,74.1% (inactive)
9,NCCNC(=O)c1cccc(COc2ccccc2NC(=O)c2cc(Cl)c(Cl)[nH]2)c1,96.4% (inactive)
10,COc1cccc2c1C=CC1(O2)Oc2cccc(OC)c2C=C1C (stereo not given),57.4% (inactive)
11,COc1ccc(-c2c(C(N)=O)c(N)n(Cc3nc4ccccc4[nH]3)c(=O)c2C#N)c(OC)c1,94.5% (inactive)
12,NC1C2CCC1CN(c1cnc(C(=O)Nc3cc(F)cc4cccnc34)cn1)C2 (stereo not given),75.7% (inactive)
13,COc1ccc2c(c1)c(-c1nnc(N)nc1-c1c[nH]c3ccc(F)cc13)cn2C,57.8% (inactive)
14,COc1ccc([C@H]2C(=O)N(c3cc(OC)c(OC)c(OC)c3)[C@@H]2c2ccc(OC)c(O)c2)cc1,41.8% (inactive)
15,CCOC(=O)c1cnc2c(-c3ccc(Cl)c(Cl)c3)cnn2c1,80.1% (inactive)
16,Oc1[nH]c2ccc(Cl)cc2c1N=Nc1nc(N=Nc2c(O)[nH]c3ccc(Cl)cc23)nc(N2CCOCC2)n1,57.3% (inactive)
17,CCC1=Cc2c(OC)cccc2OC12C=Cc1c(OC)cccc1O2 (stereo not given),58.3% (inactive)
18,CCCC/C(=C\c1ccc(O)c(O)c1)C(=O)NC(Cc1ccccc1)C(=O)C(=O)NCCc1ccc(OC)cc1 (stereo not given),92.7% (inactive)
19,CC/C(=C(/c1ccc(Cl)cc1)c1ccc(OCCN)cc1)c1ccccc1,105% (inactive)
20,Cc1ccc(S(=O)(=O)c2nc(-c3ccc(F)cc3)oc2S(C)(=O)=O)cc1,83.6% (inactive)
